These results are taken from PubChem BioAssay (NCATS).

Records with an inconclusive call do not appear. Values without a mark were called inactive. Calls of active or inactive are those of the source. Calls follow the shape of the dose curve; as a rule, active = well fitted curve in either direction with a large enough effect (not every such curve was filed as active); inconclusive = small, poorly fitted or top-dose-only effect, or another doubt; inactive = flat fitted curve, though single readings scatter.
% is scaled to controls: 0 for no effect and ±100 for the full control effect.

The assay is described as follows: NFAT Signaling Pathway (AID 444). To be noted: Jurkat NFAT-bla M1, carbachol, beta-lactamase ratio, 5 h; at 7.69 µM (top of the series) unless noted. The text has this:
NCGC Assay Overview: The nuclear factor of activated T cells (NFAT) family of transcription factors has been found primarily in most immune system cells and some other non-immune cells. NFAT plays the immunomodulatory role, primarily in T-cell activation and differentiation. NFAT target genes are also involved in the regulation of apoptosis and differentiation in non-immune cell types. The NFAT sequence was engineered to the upstream of the ?-lactamase reporter gene and transfected into Jurkat cells with co-transfection of muscarinic receptor1 [provided by Invitrogen Corp]. When an extracellular stimulus, such as carbachol, binds to the GPCR M1 receptor, it stimulates a signaling cascade that activates NFAT response element and ?-lactamase expression by phosphorylating the NFAT binding protein. This cell based ?-lactamase reporter gene assay can accurately monitor any changes occurring along the NFAT pathway, and can be used for screening small molecule inhibitor or activator upon activation by carbachol EC50 concentration. A small molecular library were screened in a titration series resulting in AC50s (can be either IC50s or EC50s).
NCGC Assay Protocol Summary: The cells were prepared in RPMI 1640 medium containing 0.1% dialyzed FBS and 25 mM HEPES at 1.6 x 10^6cell/ml. The assay was performed in 1536-well plate format as follows: 5 ul of cell preparation 23 nl of compounds 1ul of carbachol (final concentration 1 uM) Briefly centrifuge the plates and incubate at 37 °C for 5 hours 1 ul of CCF4 dye mixture Incubate the plates at RT for 1 hour Read the plate in EnVision plate reader (Ex= 405nm, and Em1=460nm and Em2=530nm). The %Activity was determined from the ratio of 460nm/530nm. Data normalization and AC50 calculations were accomplished using GeneData software.
As for `O=C(c1ccco1)N1CCC[C@@]2(CCN(c3ccccc3)C2)C1`, the activity change, negative = inhibition is -13.1%.

As for `COc1ccc(-c2nc3cnc(N4CCOCC4)nc3n(-c3ccccc3)c2=O)cc1`, the activity change, negative = inhibition was 23.9%.

Regarding `CN(C)c1ncc2ncc(=O)n(CCc3ccccc3)c2n1`, the activity change, negative = inhibition is -10.8%.

`O=C(Cc1ccc(Cl)c(Cl)c1)OCCN1CCCC1`: the activity change, negative = inhibition was -14.7% [at 38 µM].

Turning to `O=c1c(-c2cc(F)cc(F)c2)nc2cncnc2n1-c1ccccc1`, the activity change, negative = inhibition was -2.26%.

As for `COc1ccc(-c2nc3cnc(N4CCOCC4)nc3n(C3CC3)c2=O)cc1`, the activity change, negative = inhibition is 8.69%.

In the case of `COc1ccc(-n2c(=O)c(C)nc3cnc(Oc4ccccc4)nc32)cc1`, the activity change, negative = inhibition was 4.01%.

Turning to `Cc1cnc(CNc2ncnc3ccc(-c4ccoc4)cc23)cn1`, the activity change, negative = inhibition is -6.73%.

On to `O=C(Nc1cccc(F)c1)N1CCC2(CCNCC2)CC1`, for which the activity change, negative = inhibition is -3.25%.

Turning to `O=c1cnc2cncnc2n1Cc1ccccc1Cl`, the activity change, negative = inhibition is -28.3%.

Regarding `Cc1noc(C)c1C(=O)N1CCC2(CC1)CCN(c1cccc(-c3ccccc3)c1)CC2`, the activity change, negative = inhibition was -2.13%.

In the case of `CN(C)c1ncc2nc(-c3ccc(F)cc3)c(=O)n(C[C@H]3CCCO3)c2n1`, the activity change, negative = inhibition is 26.7%.

Take `CN(Cc1ccco1)c1ncnc2ccc(-c3ccoc3)cc12`: the activity change, negative = inhibition is -26.3%.

For `COc1ccc(-c2nc3cnc(Oc4ccccc4)nc3n(CCC#N)c2=O)cc1`, the activity change, negative = inhibition was -15.1%.

For `c1nc(N2CCNCC2)c2cc(-c3ccc4c(c3)OCO4)ccc2n1`, the activity change, negative = inhibition was -0.53%.

As for `CN(Cc1ccco1)c1cc(-c2ccoc2)ncn1`, the activity change, negative = inhibition is -2.33%.

On to `CN1CCN(c2ncnc3ccc(-c4ccccc4C#N)cc23)CC1`, for which the activity change, negative = inhibition is -9.23%.

In the case of `CN(C)Cc1ccccc1-c1nc(N2CCOCC2)c2ccccc2n1`, the activity change, negative = inhibition was -1.63%.

In the case of `COc1cccc(Nc2ncc3nc(C)c(=O)n(CCc4ccccc4)c3n2)c1`, the activity change, negative = inhibition was 3.56%.

As for `COc1ccc(-n2c(=O)c(-c3cccs3)nc3cnc(N4CCOCC4)nc32)cc1`, the activity change, negative = inhibition was -15.7%.

With `Cc1noc(C)c1C(=O)N1CCC2(CCN(C(=O)NC(C)C)CC2)CC1`, the activity change, negative = inhibition was 5.4%.

With `O=C(c1ccncc1)N1CCC2(CC1)CN(c1cccc(-c3ccccc3)c1)C2`, the activity change, negative = inhibition was 7.15%.

Take `COc1ccccc1-c1nccc(NCc2cnc(C)cn2)n1`: the activity change, negative = inhibition is 2.9%.

`O=C(c1csnn1)N1CCC2(CC1)CN(C(c1ccccc1)c1ccccc1)C2`: the activity change, negative = inhibition was -2.37%.

Turning to `O=C(Nc1cccc(F)c1)N1CC2(CCN(S(=O)(=O)c3ccccc3)CC2)C1`, the activity change, negative = inhibition was 22.6%.

Take `COCCn1c(=O)cnc2cnc(OC)nc21`: the activity change, negative = inhibition was 1.87%.

On to `CN1CCN(c2ncc3nc(-c4cc(F)cc(F)c4)c(=O)n(Cc4cccs4)c3n2)CC1`, for which the activity change, negative = inhibition is 168% [activator] (active).

As for `O=C(c1csnn1)N1CCC2(CC1)CN(c1ccccn1)C2`, the activity change, negative = inhibition is -19.4%.

In the case of `O=C(Nc1cccc(F)c1)N1CCCC2(CCNCC2)C1`, the activity change, negative = inhibition was 12.2%.

As to `Cc1nc2cnc(Nc3ccccc3)nc2n(C2CC2)c1=O`, the activity change, negative = inhibition is 1.3%.

In the case of `COc1ncc2nc(-c3ccc(F)cc3)c(=O)n(-c3ccccc3)c2n1`, the activity change, negative = inhibition is -7.66%.

Consider `COc1ccccc1CCn1c(=O)c(-c2cc(F)cc(F)c2)nc2cncnc21`, for which the activity change, negative = inhibition is -7.47%.

On to `CC(=O)N1CCC2(CCN(Cc3cc(C(F)(F)F)cc(C(F)(F)F)c3)CC2)CC1`, for which the activity change, negative = inhibition is -19.4%.

For `O=c1c(-c2ccc(F)cc2)nc2cnc(Oc3ccccc3)nc2n1Cc1cccs1`, the activity change, negative = inhibition is 2.8%.

Consider `COc1ccc(-n2c(=O)cnc3cnc(OC)nc32)cc1`, for which the activity change, negative = inhibition was -7.79%.

Consider `CC(C)NC(=O)N1CCCC2(CCN(C(=O)c3cc(C(F)(F)F)cc(C(F)(F)F)c3)CC2)C1`, for which the activity change, negative = inhibition was 11.4%.

With `O=C(c1ccncc1)N1CCC2(CC1)CN(c1ncccn1)C2`, the activity change, negative = inhibition is 6.22%.

Regarding `O=c1c(-c2ccc(F)cc2)nc2cnc(N3CCOCC3)nc2n1Cc1cccs1`, the activity change, negative = inhibition is 13.3%.

Consider `COc1ccc(NC(=O)N2CC[C@@]3(CCCN(C(=O)c4ccc(OC)cc4)C3)C2)cc1`, for which the activity change, negative = inhibition was 10.5%.

In the case of `Cc1noc(C)c1-c1nccc(NCc2cccnc2)n1`, the activity change, negative = inhibition is -9.01%.
